This note sets out measurements from PMC5540273 (PLoS ONE, 2017).

Common to all, as to conditions: concentration: 1 μM, replicates: in singlicate; n = 1
Assay [1] concerns CSF1R.
The test system of assay [2] is CSK.
Assay [3] has as its system CSNK1A1L.
Assay [4] has as its system CSNK1A1.
Assay [5] deals with CSNK1D.
The test system of assay [6] is CSNK1E.
Assay [7] relates to CSNK1G1.
Assay [8] relates to CSNK1G2.
The subject of assay [9] is CSNK1G3.
The subject of assay [10] is CSNK2A1.
For assay [11], the system named is CSNK2A2.
The subject of assay [12] is T1, CTK.
T1 construct: gene MATK

The test system of assay [13] is DAPK1.
In assay [14] the test system is DAPK2.
Assay [15] has as its system DAPK3.
For assay [16], the system named is T2, DCAMKL1.
T2 construct: gene DCLK1

The test system of assay [17] is T3, DCAMKL2.
T3 construct: gene DCLK2

In assay [18] the test system is T4, DCAMKL3.
T4 construct: gene DCLK3

Assay [19] deals with DDR1.
Assay [20] has as its system DDR2.
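Note: KINOMEscan kinase panel screen.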

With `COC(=O)c1c(-c2ccccc2)c2cc(C)ccc2c(=O)n1Cc1ccccc1`, the “%Inh” value was 17% in [1]; 0% in assay [2]; 0% in [3]; 0% in [4]; 0% in assay [5]; 0% in assay [6]. Besides, the “%Inh” value in assay [7] is listed as 0%; in assay [8] it was 5%; in assay [9], 0%; in assay [10], 0%; in assay [11], 0%; in [12], 0%. Moreover, the “%Inh” value amounted to 1% in assay [13]; 0% in assay [14]; 0% in assay [15]; 0% in assay [16]; 6% in [17]; 0% in [18]. Besides, the entries for the “%Inh” value in assay [19] and in assay [20] were 60% and 33%, respectively.
Consider `CCn1c(-c2nonc2N)nc2ccccc21` [SB-693162/GW549034], for which the “%Inh” value was 0% in [1]; 5% in assay [2]; 0% in [3]; 6% in assay [4]; 7% in assay [5]; 0% in [6]. Moreover, the “%Inh” value in assay [7] turned out to be 0%; in assay [8], 0%; in assay [9], 0%; in [10] it was 21%; in [11] it was 19%; in assay [12], 31%. For the same molecule, the “%Inh” value in [13] turned out to be 13%; in assay [14] it was 0%; in assay [15], 0%; in assay [16], 0%; in [17] it was 0%; in assay [18] it was 13%. Further, the “%Inh” value in [19] and in [20] was 0% in each case.
As for `CN1C(=O)C(Nc2cc(Cl)c(O)c(Cl)c2)=C(c2ccc(Cl)cc2)C1=O` [SB-404321], the “%Inh” value in assay [1], in [2], in [3], in assay [4], in assay [5] and in [6] was 0% each time. The “%Inh” value worked out at 0% in [7]; 0% in [8]; 6% in [9]; 0% in assay [10]; 0% in [11]; 52% in assay [12]. In addition, the “%Inh” value in assay [13], in assay [14], in [15], in assay [16], in assay [17] and in assay [18] was 0% in each case. The “%Inh” value in assay [19] worked out at 0%; in [20], 10%.
Regarding `COc1cc2nccc(Nc3ccc(OCc4ccc(NC(C)=O)cc4)cc3)c2cc1OC.Cl` [GW440135], the “%Inh” value is 73% in assay [1]; 0% in assay [2]; 15% in [3]; 0% in assay [4]; 0% in [5]; 16% in assay [6]. In addition, the “%Inh” value in assay [7] is 0%; in assay [8] it was 0%; in assay [9] it was 15%; in assay [10] it was 5%; in assay [11], 0%; in [12], 20%. In addition, the “%Inh” value stood at 0% in [13]; 10% in assay [14]; 1% in assay [15]; 4% in assay [16]; 0% in assay [17]; 0% in [18]. Moreover, the “%Inh” value in [19] was determined as 0%; in assay [20] it was 45%.
With `C[C@@H]1CC[C@H](C(=O)NC2CCCCC2)CN1c1cc(-c2ccc3c(N)n[nH]c3c2)nc(N)n1` [GSK2291363], the “%Inh” value in assay [1] is reported as 26%; in assay [2], 0%; in assay [3] it was 12%; in assay [4], 0%; in assay [5], 17%; in assay [6], 24%. In addition, the “%Inh” value in assay [7] was found to be 14%; in assay [8] it was 3%; in assay [9] it was 30%; in assay [10], 21%; in [11], 0%; in assay [12], 0%. The “%Inh” value is reported as 18% in assay [13]; 47% in [14]; 35% in assay [15]; 14% in [16]; 24% in [17]; 0% in [18]. The results for the “%Inh” value in assay [19] and in assay [20] were 0% and 3%, respectively.
As for `Cc1ccc(-c2ccc3c(ccc4sc5c(c43)NC[C@@H](C)N=C5N(C)C)n2)cn1`, the “%Inh” value in assay [1] worked out at 0%; in assay [2], 0%; in [3] it was 0%; in [4], 6%; in assay [5], 0%; in [6], 0%. In addition, the “%Inh” value is reported as 0% in assay [7]; 0% in [8]; 1% in assay [9]; 0% in assay [10]; 0% in assay [11]; 8% in [12]. Besides, the “%Inh” value in assay [13] stood at 0%; in [14], 0%; in assay [15] it was 0%; in assay [16], 9%; in assay [17], 0%; in assay [18] it was 0%. In addition, the “%Inh” value in assay [19] and in assay [20] was 0% throughout.
`CCn1c(-c2ccoc2)nc2cnccc21` [SB-733887]: the “%Inh” value in [1] was found to be 8%; in assay [2] it was 0%; in assay [3] it was 0%; in [4], 0%; in [5] it was 12%; in assay [6], 3%. Further, the “%Inh” value stood at 0% in assay [7]; 0% in assay [8]; 4% in assay [9]; 0% in [10]; 13% in [11]; 0% in [12]. The “%Inh” value turned out to be 0% in [13]; 0% in [14]; 14% in assay [15]; 34% in assay [16]; 0% in [17]; 0% in assay [18]. The “%Inh” value in assay [19] turned out to be 27%; in [20], 14%.
As for `CCC(=O)c1c(-c2ccccc2)c2cc(Cl)ccc2c(=O)n1Cc1ccc(C(=O)O)cc1`, the “%Inh” value in [1] stood at 2%; in [2], 0%; in [3], 1%; in assay [4], 0%; in assay [5] it was 0%; in assay [6], 0%. In addition, the “%Inh” value in [7], in assay [8], in [9], in assay [10], in [11] and in assay [12] was 0% in each case. Further, the “%Inh” value is given as 13% in assay [13]; 0% in assay [14]; 0% in assay [15]; 8% in assay [16]; 0% in assay [17]; 0% in [18]. For the same molecule, the “%Inh” value in assay [19] worked out at 24%; in assay [20], 34%.
Consider `Fc1cccc(CSc2nnc(-c3ccc4c(c3)CCO4)o2)c1`, for which the “%Inh” value in assay [1] is 0%; in [2], 0%; in assay [3], 11%; in assay [4] it was 8%; in [5], 0%; in [6], 0%. The “%Inh” value in [7] was determined as 15%; in [8], 10%; in assay [9], 0%; in assay [10], 16%; in assay [11], 33%; in assay [12] it was 11%. Besides, the “%Inh” value in assay [13] stood at 3%; in assay [14] it was 0%; in [15] it was 0%; in assay [16], 20%; in [17], 0%; in [18], 0%. Moreover, the entries for the “%Inh” value in [19] and in assay [20] were 0% and 16%, respectively.
In the case of `CCC(=O)c1c(-c2ccccc2)c2cc(Cl)ccc2c(=O)n1Cc1cc(S(C)(=O)=O)n(CC(F)F)n1`, the “%Inh” value in [1] stood at 10%; in [2], 73%; in [3] it was 0%; in assay [4] it was 0%; in assay [5], 0%; in assay [6], 1%. Also, the “%Inh” value is on record as 0% in assay [7]; 7% in [8]; 0% in assay [9]; 0% in assay [10]; 0% in assay [11]; 0% in [12]. The “%Inh” value in [13] is 0%; in assay [14], 0%; in assay [15] it was 0%; in assay [16], 19%; in assay [17] it was 0%; in [18], 1%. The “%Inh” value in assay [19] is recorded as 18%; in assay [20], 10%.
